The campaign covered roughly 5,500 compounds. About 2,000 (36%) were called active. Not shown: some 18% with an inconclusive outcome. Cut-off read from the data, not from the text of the source: active = normalized growth mostly below about 0.91 (no sharp cut-off); inconclusive = no clear call, values can overlap the other calls; inactive = mostly above about 0.92. This is one part of the list.
Experiment: chemical genetic growth profiling, strain panel (AID 1159580);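 note: tested at 20 µM; growth read once vehicle control cultures reached saturation at 30 °C; 1 = growth at the plate median or of vehicle wells; lower values mean less growth of the strain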
Conditions: S. cerevisiae deletion strains, growth OD

Measured: normalized growth

CCCCCCCCCCCCCCCC(=O)OC[C@H](NC(=O)C(Cl)Cl)[C@H](O)c1ccc([N+](=O)[O-])cc1
active: locus YMR058W, strain fet3, stronger effect = lower value 0.88 | locus YMR129W, stronger effect = lower value 1.09 [resistant]
inactive: locus YAL021C, strain ccr4, stronger effect = lower value 0.986 | locus YAL026C, strain drs2, stronger effect = lower value 0.995 | locus YAL030W, strain snc1, stronger effect = lower value 1.04 | locus YBL061C, strain skt5, stronger effect = lower value 1.02 | locus YBR009C, strain hhf1, stronger effect = lower value 1.02 | locus YBR023C, strain chs3, stronger effect = lower value 1.01 | locus YBR171W, strain sec66, stronger effect = lower value 1.06 | locus YBR231C, strain swc5, stronger effect = lower value 1.01 | locus YBR279W, strain paf1, stronger effect = lower value 1.02 | locus YCL011C, strain gbp2, stronger effect = lower value 1.03 | locus YCL016C, strain dcc1, stronger effect = lower value 1 | locus YCL069W, strain vba3, stronger effect = lower value 1.04 | locus YCR088W, strain abp1, stronger effect = lower value 1.04 | locus YDL005C, strain med2, stronger effect = lower value 1.05 | locus YDL040C, strain nat1, stronger effect = lower value 1.01 | locus YDR001C, strain nth1, stronger effect = lower value 1.03 | locus YDR069C, strain doa4, stronger effect = lower value 0.973 | locus YDR137W, strain rgp1, stronger effect = lower value 1.01 | locus YDR159W, strain sac3, stronger effect = lower value 1.03 | locus YDR195W, strain ref2 1.05 | locus YDR297W, strain sur2, stronger effect = lower value 1.03 | locus YDR334W, strain swr1, stronger effect = lower value 1.03 | locus YDR335W, strain msn5, stronger effect = lower value 1.02 | locus YDR392W, strain spt3, stronger effect = lower value 1.03 | locus YEL003W, strain gim4, stronger effect = lower value 1.04 | locus YEL037C, strain rad23, stronger effect = lower value 1.03 | locus YEL061C, strain CIN8 (second series), stronger effect = lower value 1.04 | locus YER015W, strain faa2, stronger effect = lower value 1 | locus YER016W, strain bim1, stronger effect = lower value 1.02 | locus YER111C, strain swi4, stronger effect = lower value 1.02 | locus YER155C, strain BEM2 (second series), stronger effect = lower value 1.03 | locus YFR010W, strain ubp6, stronger effect = lower value 1.01 | locus YGL167C, strain pmr1, stronger effect = lower value 1.03 | locus YGL173C, strain kem1, stronger effect = lower value 1.05 | locus YGL227W, strain vid30, stronger effect = lower value 1.04 | locus YGL240W, strain doc1, stronger effect = lower value 1.07 | locus YGL253W, strain hxk2, stronger effect = lower value 1.01 | locus YHR013C, strain ard1, stronger effect = lower value 1.07 | locus YHR027C, strain rpn1, stronger effect = lower value 0.992 | locus YHR030C, strain SLT2, stronger effect = lower value 0.97 | locus YHR079C, strain IRE1, stronger effect = lower value 0.985 | locus YHR142W, strain chs7, stronger effect = lower value 1.05 | locus YJL092W, strain hpr5, stronger effect = lower value 1.04 | locus YJL095W, strain BCK1 (second series), stronger effect = lower value 1.05 | locus YJL095W, strain BCK1, stronger effect = lower value 0.998 | locus YJL115W, strain asf1, stronger effect = lower value 1.05 | locus YJL129C, strain trk1, stronger effect = lower value 1.09 | locus YJL154C, strain vps35, stronger effect = lower value 1.03 | locus YJL164C, strain tpk1, stronger effect = lower value 1.04 | locus YJL166W, strain qcr8, stronger effect = lower value 1.03 | locus YJL187C, strain SWE1, stronger effect = lower value 1.05 | locus YJR066W, strain TOR1, stronger effect = lower value 0.984 | locus YKL160W, strain elf1, stronger effect = lower value 1.02 | locus YKR026C, strain gcn3, stronger effect = lower value 1.03 | locus YKR091W, strain srl3, stronger effect = lower value 1.02 | locus YLL001W, strain dnm1, stronger effect = lower value 1.02 | locus YLL026W, stronger effect = lower value 1 | locus YLL041C, strain sdh2, stronger effect = lower value 1.02 | locus YLR027C, strain aat2, stronger effect = lower value 1.02 | locus YLR113W, strain HOG1, stronger effect = lower value 0.975 | locus YLR221C, strain rsa3, stronger effect = lower value 1.02 | locus YLR258W, strain gsy2, stronger effect = lower value 1.03 | locus YLR262C, strain YPT6 (second series), stronger effect = lower value 1.03 | locus YLR320W, strain mms22, stronger effect = lower value 1.01 | locus YLR342W, strain FKS1, stronger effect = lower value 1.01 | locus YLR357W, strain rsc2, stronger effect = lower value 1.03 | locus YLR370C, strain arc18, stronger effect = lower value 1.04 | locus YLR384C, strain iki3, stronger effect = lower value 1.02 | locus YML120C, strain ndi1, stronger effect = lower value 1.01 | locus YMR125W, strain sto1, stronger effect = lower value 1.06 | locus YMR205C, strain PFK2, stronger effect = lower value 1.04 | locus YMR231W, strain pep5, stronger effect = lower value 1.03 | locus YNL071W, strain lat1, stronger effect = lower value 0.986 | locus YNL183C, strain NPR1, stronger effect = lower value 0.927 | locus YNL209W, strain ssb2, stronger effect = lower value 0.995 | locus YNL248C, strain rpa49, stronger effect = lower value 1.04 | locus YNL322C, strain KRE1 (second series), stronger effect = lower value 1.05 | locus YNR049C, strain mso1, stronger effect = lower value 1.04 | locus YOR001W, strain rrp6, stronger effect = lower value 1.03 | locus YOR070C, strain gyp1, stronger effect = lower value 1.03 | locus YOR080W, strain dia2, stronger effect = lower value 1.03 | locus YOR083W, strain WHI5, stronger effect = lower value 1 | locus YOR106W, strain vam3, stronger effect = lower value 1.02 | locus YOR231W, strain MKK1, stronger effect = lower value 0.997 | locus YOR265W, strain rbl2, stronger effect = lower value 1.02 | locus YOR270C, strain vph1, stronger effect = lower value 1 | locus YOR290C, strain snf2, stronger effect = lower value 0.999 | locus YPL051W, strain arl3, stronger effect = lower value 0.999 | locus YPL078C, strain atp4, stronger effect = lower value 1.04 | locus YPL106C, strain sse1, stronger effect = lower value 1.08 | locus YPL240C, strain hsp82, stronger effect = lower value 1.05 | locus YPL256C, strain CLN2, stronger effect = lower value 1.01
